Experimental data published in PubChem BioAssay (NCI).
This is part of a sample that, as a whole, favours compounds with a hit. Of some 83,000 tested, about 20% had one in any assay.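 The test compound was applied at a single concentration to cells in 96-well plates for 48 hours, and percent growth was recorded.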 A number with no mark means an inactive call. Active and inactive are the calls of the source. Rule for the calls: active = growth percent below 10; inactive = the rest.

Test system: NCI-H23 lung
Assay: NCI-60 one-dose screen, 48 h (100 = growth as untreated, 0 = no growth, -100 = all killed)
Details: 10 µM unless noted

Row | SMILES | growth
1 | CC(=O)Oc1ccc(CCN2C(=O)CSC2=S)cc1 | 101%
2 | COc1cc(/C=N/n2cnc3oc(-c4ccccc4)cc3c2=N)cc(CN2CCOCC2)c1O | 73%
3 | CCOC(=O)/C=c1\sc2n(c1=O)C1C(NN=2)N(CC)C(=O)N1CC (stereo not drawn) | 79.6%
4 | CN(C)c1ccc(/C=N/Nc2nc(N/N=C/c3ccc(N(C)C)cc3)nc(N3CCOCC3)n2)cc1 | 99.3%
5 | COc1cc2oc(-c3cccc(NC(=O)c4cc(NC(=O)[C@H](C)NC(=O)OC(C)(C)C)ccc4C)c3)cc(=O)c2c(OC)c1OC | 63.8%
6 | CN1CCN(Cc2ccc(NC(=O)c3cncc(C#Cc4cnc5ccc(NC6CCOCC6)nn45)c3)cc2C(F)(F)F)CC1 | -52.9% (active)
7 | O=C(Nc1ccc(Cl)cc1)Nc1nc2ccc([N+](=O)[O-])cc2s1 | -45.5% (active)
8 | CCCCCCNC(=O)Oc1ccc(/C(=C(/C)c2ccc(OC)cc2)c2ccc(OCCN3CCCC3)cc2)cc1 | 78.8%
9 | O=c1c2ccccc2nc(COc2ccccc2)n1/N=C/C=C/c1ccccc1 | 95.9%
10 | CCCCCc1ccc(S(=O)(=O)N(C(C)=O)c2cccc(-c3csc(N(CCN4CCN(C)CC4)C(C)=O)n3)c2)cc1 | 48.9%
11 | O=C(NNc1nc2cc(F)c(F)cc2n2cccc12)c1ccncn1 | 18.3%
12 | O=C(CCCCCCN1CC(=O)N2[C@@H](c3cccc(Cl)c3)c3[nH]c4ccccc4c3C[C@H]2C1=O)NO | 71.3%
13 | O=C(/C=C/c1cn(-c2ccccc2)nc1-c1ccc(Cl)cc1)c1cc2ccccc2oc1=O | 78.3%
14 | COc1cc(/C=C/C(=O)c2ccc(NC(=O)COc3cccc4cccnc34)cc2)cc(OC)c1OC | 78.7%
15 | O=C(Nc1cccc(Cl)c1)Nc1nc2ccc([N+](=O)[O-])cc2s1 | -20.9% (active)
16 | O=C(NNc1nc2cc(F)cc(F)c2n2cccc12)c1ccncn1 | 17.6%
17 | C[C@H]1[C@H](C)CC[C@]2(COC(=O)c3cccnc3)CC[C@]3(C)C(=CC[C@@H]4[C@@]5(C)CCCNC(C)(C)[C@@H]5CC[C@]43C)[C@H]12 | 70%
18 | CN1CCN(c2ccc(NC(=O)Nc3ccc4c(ccn4-c4cccc(C(N)=O)n4)c3)cc2C(F)(F)F)CC1 | 72.5%
19 | COc1ccc(OC)c([C@H]2c3[nH]c4ccccc4c3C[C@H]3C(=O)N(CCCCCCC(=O)NO)CC(=O)N23)c1 | 100%
20 | CS(=O)c1nccc(-c2c(-c3ccc(F)c(OCc4ccccc4)c3)nc3sccn23)n1 (stereo not drawn) | 88.2%
21 | CC(=O)NC(C)(C)C(=O)N1CCC[C@H]1C(=O)NC(C)(C)C(=O)N[C@@H](C)C(=O)NC(C)(C)C(=O)N[C@@H](C)C(=O)N[C@@H](CCC(N)=O)C(=O)NC(C)(C)C(=O)N[C@H](C(=O)NC(C)(C)C(=O)NCC(=O)N[C@@H](CC(C)C)C(=O)NC(C)(C)C(=O)N1CCC[C@H]1C(=O)N[C@H](C(=O)NC(C)(C)C(=O)NC(C)(C)C(=O)N[C@@H](CCC(N)=O)C(=O)N[C@@H](CCC(N)=O)C(=O)N[C@H](CO)Cc1ccccc1)C(C)C)C(C)C | 41% [4.25 µM]
22 | C=C(C)[C@@H]1CC[C@]2(C(=O)NCCCN(CCC#N)CCC#N)CC[C@]3(C)[C@H](CC[C@@H]4[C@@]5(C)CCC(=O)C(C)(C)[C@@H]5CC[C@]43C)[C@@H]12 | 93.6%
23 | O=C(CN1C(=O)S/C(=C\c2ccccc2)C1=O)Nc1ccc(C(=O)/C=C/c2cc3ccccc3nc2Cl)cc1 | 59.3%
24 | N#Cc1c(-c2cccs2)cc(-c2cnccn2)nc1SCC(=O)NNC(=S)Nc1ccc(F)cc1 | 108%
25 | CN1CCN(c2nc(-c3cnc4ccccc4n3)cc3ccccc23)CC1 | 90.9%
26 | Cc1cc(O)c(=O)cc2c1C[C@H]1CC(C)(C)/C=C/C[C@]3(C)Oc4cc(=O)c(O)cc(C)c4C[C@H]3C[C@H](O)[C@@]1(C)O2 | -10.9% (active)
27 | CC(C)=CCC[C@](C)(O)[C@H]1CC[C@]2(C)[C@@H]1CC[C@@H]1[C@@]3(C)CCC(NC(=O)c4ccccc4C(=O)O)C(C)(C)[C@@H]3CC[C@]12C (stereo partly drawn) | 85.8%
28 | CN1CCN(c2ccc3c(C(N)=O)c(NC(=O)c4ccc(C(C)(C)C)cc4)sc3c2)CC1 | 79.7%
